Data as given in publication PMC11062922 (Nature Chemical Biology, 2023).
Like-named read-outs stand apart in the source and are kept apart here.

Legend:
Parameters in all cases: species or system human, MV4-11 + K-562 + COLO205 + SK-N-BE2 + OVCAR-8
NUAK1 = conditions: read-out: apparent Kd, compound concentrations: 100 nM and 1000 nM (sheet 'Samples'), n = 1
SYK = conditions: read-out: apparent Kd, compound concentrations: 100 nM and 1000 nM (sheet 'Samples'), n = 1
ABCD3 = conditions: read-out: apparent Kd, n = 1
ADCK3 = conditions: read-out: apparent Kd; compound concentrations: 100 nM and 1000 nM (sheet 'Samples'), CATDS: 0.47577761034239902; n = 1
ACVR2B = conditions: read-out: apparent Kd, compound concentrations: 100 nM and 1000 nM (sheet 'Samples'), n = 1
BMPR1A = conditions: read-out: apparent Kd, compound concentrations: 100 nM and 1000 nM (sheet 'Samples'), n = 1
SIK3 = conditions: read-out: apparent Kd, compound concentrations: 100 nM and 1000 nM (sheet 'Samples'), n = 1
AURKA = conditions: read-out: apparent Kd, n = 1
MAPK11 = conditions: read-out: apparent Kd, compound concentrations: 100 nM and 1000 nM (sheet 'Samples'), n = 1
PKN3 = conditions: read-out: apparent Kd; compound concentrations: 100 nM and 1000 nM (sheet 'Samples'), CATDS: 0.111672357015452; n = 1
ERCC2 = conditions: read-out: apparent Kd; compound concentrations: 100 nM and 1000 nM (sheet 'Samples'), CATDS: 7.2588346323970404E-2; n = 1
MAPK10 = conditions: read-out: apparent Kd, compound concentrations: 100 nM and 1000 nM (sheet 'Samples'), n = 1
PYGL = conditions: read-out: apparent Kd; compound concentrations: 100 nM and 1000 nM (sheet 'Samples'), CATDS: 3.8130802338003297E-2; n = 1
TAOK1 = conditions: read-out: apparent Kd, n = 1
ERBB3 = conditions: read-out: apparent Kd; compound concentrations: 100 nM and 1000 nM (sheet 'Samples'), CATDS: 3.16220170710034E-2; n = 1
EPHB3 = conditions: read-out: apparent Kd; compound concentrations: 100 nM and 1000 nM (sheet 'Samples'), CATDS: 2.1562283576004201E-2; n = 1
STK10 = conditions: read-out: apparent Kd; compound concentrations: 100 nM and 1000 nM (sheet 'Samples'), CATDS: 2.4296695352096099E-2; n = 1
[1] = compound concentrations:100 nM and 1000 nM (sheet 'Samples')

Question: Cc1cccc(Nc2nc(NCCN)ncc2C(N)=O)c1 [GSK1292139B] was tested. Which potency estimated from few doses (NUAK1; CATDS: 0.100745572773025) did it give?
Answer: 611 nM

Question: What about the potency estimated from few doses (SYK; CATDS: 7.0539324655896005E-2) of the same compound?
Answer: 1500 nM

Question: For CCc1nc(-c2cccc(N(C)S(=O)(=O)c3ccccc3)c2)c(-c2ccnc(Nc3ccc(N4CCN(C(C)=O)CC4)nc3)n2)s1 [GSK1645895A], which potency estimated from few doses (ABCD3; compound concentrations: 100 nM and 1000 nM (sheet 'Samples'), CATDS: 0.16057119825567601) is on record?
Answer: 1310 nM

Question: And the potency estimated from few doses (ADCK3)?
Answer: 196 nM

Question: Which results are given for Cl.Oc1cccc(Nc2ccnc3cc(-c4ccncc4)ccc23)c1 [GW494601A]?
Answer: potency estimated from few doses (ACVR2B; CATDS: 0.269416694406998): 2.16 nM; potency estimated from few doses (BMPR1A; CATDS: 2.7920432625818298E-2): 313 nM; potency estimated from few doses (SIK3; CATDS: 2.0843232752511001E-2): 1150 nM

Question: Which results are given for CCn1cc(-c2ccnc3[nH]c(-c4cccc(CN(C)C)c4)cc23)c(-c2ccc(NC(=O)N(C)C)cc2)n1 [GSK1070916]?
Answer: potency estimated from few doses (ABCD3; [1]): 1970 nM; potency estimated from few doses (AURKA; [1]): 197 nM

Question: Which results are given for COc1cc(Nc2ccnc3cc(-c4ccncc4)ccc23)cc(OC)c1OC.Cl [GW494610A]?
Answer: potency estimated from few doses (BMPR1A; CATDS: 3.04170421320503E-2): 486 nM; potency estimated from few doses (MAPK11; CATDS: 2.2230478875047501E-2): 1610 nM; potency estimated from few doses (PKN3): 24.1 nM; potency estimated from few doses (SIK3; CATDS: 4.52892719114492E-2): 160 nM

Question: How did the potency estimated from few doses (ERCC2) turn out when Cl.O=C1N=C(NCc2ccccn2)S/C1=C\c1ccc2ncccc2c1 [RO4874953-001] was run?
Answer: 1850 nM

Question: For COc1ccc(Nc2nccc(N3CCC(NC(=O)Nc4ccc5c(c4)OCO5)C3)n2)cc1 (stereo not shown) [GSK1379745A], which potency estimated from few doses (ABCD3; compound concentrations: 100 nM and 1000 nM (sheet 'Samples'), CATDS: 3.9996680208342399E-2) is on record?
Answer: 1500 nM

Question: And the potency estimated from few doses (ACVR2B; CATDS: 4.7768277435408998E-2)?
Answer: 1050 nM

Question: And the potency estimated from few doses (MAPK10; CATDS: 3.9230525665234099E-2)?
Answer: 1570 nM

Question: And the potency estimated from few doses (MAPK11; CATDS: 3.6090086264463E-2)?
Answer: 1900 nM

Question: And the potency estimated from few doses (PYGL)?
Answer: 1670 nM

Question: And the potency estimated from few doses (SYK; CATDS: 3.71249657659821E-2)?
Answer: 1780 nM

Question: What about the potency estimated from few doses (TAOK1; compound concentrations: 100 nM and 1000 nM (sheet 'Samples'), CATDS: 4.1153987901417902E-2) of the same compound?
Answer: 1410 nM

Question: Which results are given for COc1cccc(-n2ncc3c(N/N=C/c4ccc(C(=O)NCCN(C)C)cc4)ncnc32)c1.Cl [GW784307A]?
Answer: potency estimated from few doses (BMPR1A; CATDS: 4.33451441122037E-2): 353 nM; potency estimated from few doses (ERBB3): 874 nM

Question: Cc1ccc(O)cc1Nc1ccnc2cc(-c3ccc(CN4CCCCC4)o3)ccc12 [GW557777X] was tested. Which potency estimated from few doses (ACVR2B; CATDS: 2.4906220143484401E-2) did it give?
Answer: 45.3 nM

Question: And the potency estimated from few doses (BMPR1A; CATDS: 1.65124596245807E-2)?
Answer: 269 nM

Question: And the potency estimated from few doses (EPHB3)?
Answer: 78.2 nM

Question: And the potency estimated from few doses (SIK3; CATDS: 1.3583905279374199E-2)?
Answer: 975 nM

Question: What about the potency estimated from few doses (SYK; CATDS: 1.2716705388879999E-2) of the same compound?
Answer: 1860 nM

Question: How did the potency estimated from few doses (ACVR2B; CATDS: 0.173302967359416) turn out when NC(=O)c1cccc(Nc2nccc(Nc3cccc4[nH]ncc34)n2)c1 [GW782612X] was run?
Answer: 52.4 nM

Question: What about the potency estimated from few doses (AURKA; compound concentrations: 100 nM and 1000 nM (sheet 'Samples'), CATDS: 4.2767473291312301E-2) of the same compound?
Answer: 808 nM

Question: And the potency estimated from few doses (BMPR1A; CATDS: 3.8772747112030999E-2)?
Answer: 1090 nM

Question: And the potency estimated from few doses (NUAK1; CATDS: 5.2412926017760202E-2)?
Answer: 475 nM

Question: How did the potency estimated from few doses (ABCD3; [1]) turn out when CS(=O)(=O)Cc1ccc(Nc2nccc(-c3c(-c4cccc(NC(=O)C5CCCCC5)c4)nn4ncccc34)n2)cc1 [GSK350559A] was run?
Answer: 1580 nM

Question: How did the potency estimated from few doses (TAOK1; compound concentrations: 100 nM and 1000 nM (sheet 'Samples'), CATDS: 7.1757893284069299E-2) turn out when COc1ccccc1CNC1=NC(=O)/C(=C/c2ccc3ncccc3c2)S1 [RO4503315-000] was run?
Answer: 1130 nM

Question: Which potency estimated from few doses (AURKA; compound concentrations: 100 nM and 1000 nM (sheet 'Samples'), CATDS: 6.1882254370992797E-2) does the source give for CNC(=O)c1ccccc1Nc1nc(Nc2cccc(CS(C)(=O)=O)c2)ncc1C.O=CO [GSK1520489A] here?
Answer: 16.9 nM

Question: And the potency estimated from few doses (MAPK10; CATDS: 1.2611209241053301E-2)?
Answer: 502 nM

Question: And the potency estimated from few doses (NUAK1; CATDS: 1.6678428283329098E-2)?
Answer: 217 nM

Question: What about the potency estimated from few doses (STK10) of the same compound?
Answer: 88.5 nM

Question: O=S(=O)(c1ccc(-c2ccnc3[nH]ccc23)cc1)N1CCCC1 [GSK846226A] was tested. Which potency estimated from few doses (TAOK1; [1]) did it give?
Answer: 1690 nM

Question: For CN1CCN(Cc2ccc(NC(=O)Nc3ccc(N(C)c4ccnc(Nc5ccc(CS(C)(=O)=O)cc5)n4)cc3)cc2)CC1.Cl [GW827654A], which potency estimated from few doses (AURKA; compound concentrations: 100 nM and 1000 nM (sheet 'Samples'), CATDS: 6.4898936627914502E-2) is on record?
Answer: 288 nM
